In PubChem BioAssay (EPA / NIEHS):
More than one record can exist for a structure, and the calls need not agree. The source made the active and inactive calls. How the source made its calls: active means hit-call score of the fitted dose curve at least 0.9, where 1 is the maximum; inactive means score below 0.9.

What follows are molecules tested on Interleukin 17F (IL17F), IL17F (gene 112744) (assay: BSK_BT_xIL17F: BioMAP Diversity Plus: BT Assay for Interleukin 17F (IL17F) Biomarker Activity (AID 2284243)). Conditions: primary human B cells with PBMC.
Description: BSK_BT is a cell-based, multiplexed-readout assay that uses B cell and peripheral blood mononuclear cells, a human vascular primary cell co-culture, with measurements taken at 24 hours after chemical dosing in a microplate: 96-well plate.BSK_BT_xIL17F is an assay component measured in the BSK_BT assay. It measures secreted IL-17F related to regulation of gene expression using LumineX xMAP technology.Data from the assay component BSK_BT_xIL17F was analyzed at the endpoint, BSK_BT_xIL17F, in the positive analysis fitting direction relative to DMSO as the negative control and baseline of activity. Using a type of cytokine quantitation reporter, gain or loss-of-signal activity can be used to understand protein changes. To generalize the intended target to other relatable targets, this assay endpoint is annotated to the 'cytokine' intended target family, where the subfamily is 'interleukins'.
The levels of cell surface (or secreted, indicated by the prefix "s") biomarker endpoints were measured by ELISA. Overt cytotoxicity to cells in confluent adherent cultures (all systems other than the BT system) was assessed by measuring total protein levels using sulforhodamine B (SRB) staining in parallel cultures at the time of biomarker measurements, indicated as SRB endpoints. For proliferation assays for adherent cell types, individual cell types are cultured at sub-confluence and relative cell numbers quantified by SRB staining at time points optimized for each system (48 h: 3C and CASM3C systems; 72 h: BT and HDF3CGF systems; 96 h: SAg system). SRB was performed by staining cells with 0.1% SRB after fixation with 10% TCA and reading wells at 560 nm.Viability and proliferation of PBMC (T cells) was quantified by Alamar Blue reduction for the SAg and BT systems. For PBMC viability (referred to as PBMC Cytotoxicity within the assay endpoint names), cells were plated (75,000/well in a 96-well plate) and then chemical samples added for 1 h before addition of activators, SEB and TSST-1 (20 ng/mL final concentration each). Cells were incubated for 90 h. Then, Alamar Blue (20 uL/well) (Invitrogen, Cat DAL1100) was added for 6 h, and the plates were read with a fluorescence microplate reader at 546/580 nm (excitation/emission). For PBMC proliferation, cells were plated and activated as above but incubated for only 16 h prior to addition of Alamar Blue. Plates were read after 6 h.

Structure (SMILES) | outcome | AC50
Cc1cc(-n2nc3ccc(Cl)cc3n2)c(O)c(C(C)(C)C)c1 | inactive | 
Sc1nc2ccccc2s1 | inactive | 
O=C(C(=O)c1ccccc1)c1ccccc1 | inactive | 
CN(C)CCC(c1ccc(Cl)cc1)c1ccccn1 (stereo unspecified) | inactive | 
COC(=O)/C=C\C(=O)OC |  | 20 µM (active)
OC(C(F)(F)F)(C(F)(F)F)C(O)(C(F)(F)F)C(F)(F)F | inactive | 13.1 µM (active)
CC(C)CC(=O)CC(C)CC(C)C (stereo unspecified) | inactive | 
CC[N+](CC)(CC(=O)Nc1c(C)cccc1C)Cc1ccccc1 | inactive | 
Oc1cccc2ccccc12 | inactive | 
CCCCCCCCCC/C=C/C1CC(=O)OC1=O (stereo unspecified) | inactive | 
Cc1cccnc1 | inactive | 
CCCCCCCCCCC1CO1 (stereo unspecified) | inactive | 
CCCCCCC(O)CCCCCCCCCCC(=O)OC (stereo unspecified) | inactive | 
CCCCCCCCCCCCCCCCCC[N+](C)(C)C |  | 2.08 µM (active)
CN(C)c1ccc(C(c2ccccc2)c2ccc(N(C)C)cc2)cc1 |  | 29 µM (active)
